Source: PubChem BioAssay (National Center for Advancing Translational Sciences (NCATS))
Hits are enriched below; roughly 3.9% of the tested compounds scored in any of these assays.
HT1080 IDH1KD tx = qHTS for induction of synthetic lethality in tumor cells producing 2HG: qHTS for the HT-1080-IDH1KD cell line; HT-1080 IDH1 knockdown viability, ATP luminescence, 48 h; Potency, µM (top dose mostly 46.1 µM), for the others: top-dose activity, negative = toxicity, usual class: cytotoxic; 360,000 compounds, 2% hits;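 also: 0% = DMSO wells and -100% = cell-free medium wells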
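Luminescent ATP read-out (CellTiter-Glo, 10 min at room temperature) after 48 h compound exposure at 37 °C gave viability of IDH1-knockdown HT-1080 cells. Activity was normalised to DMSO and cell-free wells, then fitted as concentration-response curves.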
ATXN2 expr inh = Primary qHTS for Inhibitors of ATXN expression | HEK-293 ATXN2-luciferase reporter, luminescence, 24 h | Potency, µM (top dose mostly 57 µM), without a hit: top-dose activity change, negative = inhibition, hits mostly inhibitors | 360,000 compounds, 0.72% hits | AID 1745845, 2022; also: % is scaled to controls: 0 for no effect and ±100 for the full control effect; nearly all actives have a fitted effect of over 55% in size
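qHTS (up to 57 uM final) was run with 24 h compound exposure of reporter cells at 37 °C. Each well was multiplexed: SteadyGlo luminescence measured ATXN2-luciferase expression after a fluorogenic Gly-Phe-AFC viability readout (25 uM final).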
S2 tox = Viability Counterscreen for Primary qHTS for Inhibitors of ATXN expression; S2 cells (HEK-293 line with an ATXN2-luciferase reporter) viability, CellTiter-Fluor protease fluorescence, 24 h; Potency, µM (series often up to 56.7 µM), most hits filed as cytotoxic; 400,000 compounds, 0.49% hits; also: nearly all actives have a fitted effect of over 40% in size
HepG2 viability = qHTS for Inhibitors of TGF-b: Cytotox Counterscreen; HepG2 CAGA-GFP viability, ATP luminescence, 18 h; 410,000 compounds, 0.76% hits; AID 588856, 2011; Potency, µM (titrated, usually from 46.1 µM), without a hit: at the top dose activity change, negative = cytotoxicity, usual class: cytotoxic
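HepG2 CAGA-GFP cells (1000/well, DMEM with 1% FBS) received compound, then TGF-beta at 500 pg/mL final, and were incubated 18 hours at 37 degrees C. Viability was read by CellTiter-Glo luminescence. Media-only wells were set as complete cell-killing and DMSO as no toxicity.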
HT1080NT lethal = qHTS for induction of synthetic lethality in tumor cells producing 2HG: qHTS for the HT-1080-NT fibrosarcoma cell line | HT-1080-NT fibrosarcoma viability, CellTiter-Glo ATP luminescence, 48 h | Potency, µM (highest dose often 46.1 µM), without a hit: at the highest dose activity, negative = less viability, hits mostly cytotoxic | 360,000 compounds, 1.6% hits;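 also: NT is the 2HG producing partner of a matched IDH1 knockdown line; 0% = DMSO-treated cells and -100% = media-only wells without cells; nearly all actives have a fitted effect of over 55% in size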
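750 cells/well, RPMI + 5% FBS; 2 h settle, compound pin-transfer, 48 h at 37 degrees C. CellTiter-Glo 10 min RT, luminescence. Normalized to DMSO and media-only wells.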
TGFb inhibitor = qHTS for Inhibitors of TGF-b; HepG2 CAGA-GFP TGF-b/SMAD3 reporter, GFP fluorescence, 18 h; TGF-beta stimulated, 500 pg/mL final; AID 588855, 2011; 410,000 compounds, 1.2% hits; Potency, µM (doses to about 46.1 µM), inactives show top-dose activity, negative = inhibition, actives largely listed as inhibitors; also: % is scaled to controls: 0 for no effect and ±100 for the full control effect; nearly all actives have a fitted effect of over 65% in size
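Per well, imaged GFP fluorescence of HEPG2 CAGA-GFP cells gives the signal; cells get compound, then TGF-beta (500 pg/mL final), 18 h at 37 degrees C; %Activity versus -TGF-beta and +DMSO controls.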
An asterisk follows results filed as active; i = inactive; ? = inconclusive; · = no result given; ! = a repeat was not active; [ ] = another dose, or the depositor's remark. Calls follow the shape of the dose curve; as a rule, active = well fitted curve in the direction sought with a large enough effect; inconclusive = small, poorly fitted or top-dose-only effect, or another doubt; inactive = no such curve, though single readings can be large; an effect the other way counts as inactive or inconclusive. Potency is read from the fitted curve at half-maximal effect.

SMILES | HT1080 IDH1KD tx | ATXN2 expr inh | S2 tox | HepG2 viability | HT1080NT lethal | TGFb inhibitor
CN(Cc1ccccc1)c1ccc(C=O)cc1 | · | · | · | -1% | · | -15%
COC(=O)c1cc2sc(Cl)cc2n1Cc1cc(C)ccc1C | · | 0% | i | -5% | · | 0%
COc1cc2c(cc1NC(=O)COc1ccc(Br)c(C)c1)oc1ccccc12 | · | 7% | i | 5% | · | 34%
COc1ccc(C=C(C(C)=O)C(=O)c2ccccc2)cc1 | 23µM* | -19% | i | -23% | 23µM* | -9%
CC(C)C[C@@H](CN=[N+]=[N-])N1CCN(CCc2ccccc2)CCC1=O | · | · | · | 0% | · | 8%
O=[N+]([O-])c1cc(-c2ncccn2)c([N+](=O)[O-])s1 | 21µM* | ? | · | -96% | 16µM* | 11µM*
O=C1Nc2ccc(Br)cc2C12NNc1ccccc1O2 (stereo unspecified) | ? | ? | 25µM* | -105% | -27% | -10%
O=[N+]([O-])c1cc(F)c2cccnc2c1O | ? | · | ? | 16µM* | -26% | ?
Cc1cccc(-n2cc(CN(C)Cc3nccn3C)c(-c3cccc(F)c3)n2)c1 | ? | · | ? | -14% | ? | -23%
Cc1cc(C)c2cc(C#N)c(NCCNC(=S)NCCCN3CCOCC3)nc2c1 | 0% | ? | i | -39% | -1% | -30%
Cc1ccccc1C(=O)N1CCc2c(cnc(C)c2CNC(=O)CN2CCCCC2)C1 | · | · | i | · | · | ·
COc1cc(/C=C(/C#N)C(=O)NCCc2c[nH]c3ccccc23)ccc1OCc1ccccc1F | -8% | 7.1µM* | 10µM* | -21% | -2% | 1%
CCOc1ccc(-c2nc(N)ncc2Oc2ccccc2Br)c(O)c1 | 23µM* | -7% | i | 11µM* | ? | ?
Cc1ccc2c(c1)-c1nc(-c3ccc4c(c3)NC(=O)CO4)cc(-c3ccccc3)c1CO2 | · | 3% | i | 6% | · | 0%
COc1cccc(Nc2c(C(N)=O)cnc3c(C)cc(S(=O)(=O)c4cccc(C(=O)N(C)C)c4)cc23)c1 | · | -14%[25.6 µM] | · | · | · | ·
COc1ccc(/C=C2\CN(Cc3ccccc3)C/C(=C\c3ccc(OC)cc3OC)C2=O)c(OC)c1 | -16% | -26% | ? | -15% | ? | 15%
CCC1=Nc2cc(C(=O)NCc3ccco3)ccc2Sc2ccc(Cl)cc21 | ? | 4% | ? | -17% | 5.2µM* | ?
Clc1cccc(-c2nnnn2Cc2cccnc2)c1Cl | · | -4% | · | · | · | ·
O=C(COc1ccc2ccccc2c1)NC1CC(=O)N(c2ccccc2)C1 (stereo unspecified) | · | · | · | -13% | · | -30%
Cc1cc(NCCCN2CCOCC2)n2ncc(-c3ccccc3)c2n1 | -19% | 48% | ? | -24% | -18% | ?
N#C/C(=C\c1coc2ccc(O)cc2c1=O)C(=O)Nc1nc2ccccc2s1 | -14% | · | ? | 11µM* | -8% | ?
COCCOC(=O)c1[nH]c2c(c1C)C(=O)CC(c1ccc(F)cc1)C2 (stereo unspecified) | 23µM* | -17% | ? | -3% | ? | 5%
Cc1nn(C)cc1CN1CCOc2ccc(CN3CCC(Oc4cccnc4)CC3)cc2C1 | · | · | i | · | · | ·
COc1ccc(NC(=O)c2ccc(NC(=O)c3cccs3)cc2)cc1 | ? | ? | ? | -17% | ? | -2%
CCOc1ccc2cc(S(=O)(=O)N3CCCCC3)ccc2c1 | -2% | -17% | i | 18µM* | -17% | -24%
SMILES | HT1080 IDH1KD tx | ATXN2 expr inh | S2 tox | HepG2 viability | HT1080NT lethal | TGFb inhibitor
COc1ccc(C(=O)Nc2ccccc2C(=O)N/N=C/c2cccc3ccccc23)cc1 | 18µM* | -18% | i | -97% | 18µM* | 0%
CCOC(=O)N1CCC(NC(=O)c2ccc3c(c2)N(Cc2ccc(F)cc2)C(=O)c2ccccc2S3(=O)=O)CC1 | · | · | · | -22% | · | ·
CC1CCN(C(=O)Cn2cc(SCC(=O)NCc3ccccc3Cl)c3ccccc32)CC1 | · | · | · | -11% | · | 0%
COc1cccc(C2C=C(c3ccc(C)c(C)c3)Nc3nnnn32)c1OC (stereo unspecified) | · | 13% | i | -21% | · | -2%
O=C(Nc1ccc(-c2nc3ccccc3s2)cc1)c1cc(-n2cnnc2)ccc1Cl | 11µM* | ? | i | -40% | 10µM* | ?
CSC1SCC2C(=O)N(C)C(C(C)C)C(=O)OCC(NC(=O)c3cnc4ccccc4n3)C(=O)NC(C)C(=O)N(C)C1C(=O)N(C)C(C(C)C)C(=O)OCC(NC(=O)c1cnc3ccccc3n1)C(=O)NC(C)C(=O)N2C (stereo unspecified) | 0.0012µM* | -63% | ? | 35% | -32% | -106%
COc1ccc2cc3cc(C(=O)Nc4ccccc4N4CCN(C)CC4)oc3nc2c1 | 7% | ? | · | 10µM* | 2% | -9%
CCc1ccc(Nc2nc(N)nc(CSc3nc4ccccc4s3)n2)cc1 | 3% | -35% | ? | 7.9µM*! | 3% | ?
COc1cccc(C(=O)Nc2cccc(-c3cn4c(C)csc4n3)c2)c1OC | · | -25% | i | -40% | · | -5%
Cc1ccc2nc(-c3c[nH]c4ccccc34)c(Nc3ccccc3)n2c1 | · | 24% | ? | -19% | · | 30%
CCOc1ccc(NC(=O)C2CCCN(c3nn4cc(-c5ccc(OC)cc5)nc4s3)C2)cc1 (stereo unspecified) | · | · | · | -9% | · | ?
COc1cccc(/C=N/NC(=O)c2cc(-c3ccccn3)nc3ccccc23)c1O | ? | 5µM* | ? | -3% | ? | -24%
Cc1c(/C=C(\C#N)C(=O)Nc2cccc(Cl)c2)c2ccccc2n1Cc1ccccc1 | · | 3% | i | 1% | · | -15%
Cc1ccc(NC(=O)C2CCN(C(=O)c3cnn(-c4ccccc4)c3-n3cccc3)CC2)cc1C | · | ? | ? | -29% | · | ?
C[C@@H]1CN([C@H](C)CO)S(=O)(=O)c2ccc(C#Cc3ccccc3F)cc2O[C@H]1CN(C)C(=O)c1ccc2c(c1)OCO2 | ? | ? | 13µM* | -30% | ? | ?
COc1ccccc1C1CN(Cc2cccc3c2OCO3)Cc2ccccc2O1 (stereo unspecified) | · | · | i | · | · | ·
O=C(N/N=C/c1cc(Cl)ccc1O)c1ccc(Br)cc1 | 5.8µM* | 4.5µM* | i | -18% | 9.2µM* | -16%
Cc1c(C(=O)NCCc2ccncc2)cnn1-c1nccc(-c2ccccc2C(F)(F)F)n1 | · | · | i | · | · | ·
O=C(CN1C(=O)C(=O)N(Cc2ccccc2)C1=O)Nc1cc(Cl)cc(Cl)c1 | ? | -21% | i | -24% | 23µM* | ?
